# PubChem BioAssay (EPA / NIEHS)
# Inconclusive results are not listed. Calls of active or inactive are those of the source. Rule for the calls, unless noted: active = hit-call score of the fitted dose curve at least 0.9, where 1 is the maximum; inactive = score below 0.9.
# How the values were obtained:
# [1] = CCTE_Shafer_MEA_acute_per_network_burst_electrodes_number_mean: CCTE's Neural Acute Assay for Mean Number of Electrodes in a Network Burst, Shafer Lab (AID 2284021);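 note: curves fitted for decreases only so hits reduce electrodes per burst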
# How it was run: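 Percent change from baseline in average electrode count per network burst, rat cortical cultures on 48-well MEAs; 40-min recordings each side of exposure, DIV 13 or 15; threshold 8x rms noise; DMSO as negative control.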
# [2] = CCTE_Shafer_MEA_acute_network_burst_percentage: CCTE's Neural Acute Assay for Percentage of Network Bursts, Shafer Lab (AID 2284022);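 note: rat primary cortical neuron networks on multiwell MEA recorded 40 min; curves fitted for loss so actives lower network burst percentage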
# How it was run: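 On DIV 13 or 15, at least three wells of rat cortical neurons per compound are dosed at 0.03-40 uM. Spontaneous firing is detected at 8x rms noise for 40 min before and after dosing at 37 C. The percent change in network-burst spike share is reported.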
# [3] = CCTE_Shafer_MEA_acute_cross_correlation_area: CCTE's Neural Acute Assay for Area of Cross Correlation, Shafer Lab (AID 2284024);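 note: area under pooled inter-electrode spike cross-correlation near zero lag as percent change from own baseline; curves fitted for loss of cross-correlation area so actives lower synchrony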
# How it was run: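 Extracellular recordings from cultured rat cortical neurons measure network synchrony as cross-correlation area; each well's post-compound value (0.03-40 uM, 40 min) is compared with its own 40 min baseline to give percent change.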
# [4] = CCTE_Shafer_MEA_acute_cross_correlation_HWHM: CCTE's Neural Acute Assay for Cross Correlation at Half Width at Half Maximum, Shafer Lab (AID 2284026);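 note: percent change per well from pre-dose baseline in spike cross-correlogram half width; hits are a decrease in cross-correlogram half width relative to DMSO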;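 for outcome: spontaneous network firing of rat primary cortical neurons on multiwell microelectrode arrays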
# How it was run: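 Percent change in cross-correlogram half width at half maximum, narrower meaning more synchrony, was derived per well from paired 40-min recordings before and during exposure to 0.03-40 uM compound in rat cortical cultures at 37 C.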
# [5] = CCTE_Shafer_MEA_acute_synchrony_index: CCTE's Neural Acute Assay for Synchrony, Shafer Lab (AID 2284027);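 note: network synchrony index of spontaneous spiking in primary rat cortical neurons on MEAs; fitted for loss of signal so actives lower synchrony relative to DMSO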
# How it was run: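 Plates equilibrated 20 min at 37 C, baseline recorded 40 min, compound (0.03-40 uM) added, then 40 min more recorded. Cells: primary rat cortical neurons, DIV 13 or 15. Per-well synchrony index change analysed in negative direction against DMSO.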
# [6] = target: Estrogen receptor (Homo sapiens) (UniProt P03372); test: CCTE_Deisenroth_AIME_384WELL_LUC_Active: CCTE's 384-well Estrogen Receptor Transactivation Assay with AIME metabolic competence (ERTA luciferase; metabolism positive), Deisenroth Lab (AID 2284030; active = hit-call score of the fitted dose curve at least 0.9, where 1 is the maximum)
# How it was run: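 Estrogenic luciferase signal in VM7Luc4E2 cells is measured at 24 hour, after chemicals have been preconditioned 2 hours with PB/BNF-induced rat hepatic S9 in alginate. Gain of signal is fitted relative to 17beta-estradiol, across 0.002 - 200 uM.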
# [7] = CCTE_Deisenroth_AIME_384WELL_CTox_Active: Cytotoxicity Assessment (CTOX) in CCTE's 384-well Estrogen Receptor Transactivation Assay with AIME metabolic competence (metabolism positive), Deisenroth Lab (AID 2284037; active = hit-call score of the fitted dose curve at least 0.9, where 1 is the maximum;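 note: chemicals first conditioned 2 h by alginate-bound induced rat liver S9 before cells; activity means signal loss indicating cell death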)
# How it was run: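 Chemicals pre-incubated 2 hours with alginate-immobilised phenobarbital/beta-naphthoflavone-induced male Sprague Dawley rat liver S9, then conditioned medium applied 24 hour to VM7Luc4E2 cells. Viability by fluorogenic protease substrate; 10-point series 0.002 - 200 uM.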
# [8] = target: Estrogen receptor (Homo sapiens) (UniProt P03372); test: CCTE_Deisenroth_AIME_384WELL_LUC_Inactive: CCTE's 384-well Estrogen Receptor Transactivation Assay without AIME metabolic competence (ERTA luciferase; metabolism negative), Deisenroth Lab (AID 2284038; active = hit-call score of the fitted dose curve at least 0.9, where 1 is the maximum;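 note: VM7Luc4E2 breast cells given medium preincubated 2 h with S9-free microspheres; hits raise estrogen receptor luciferase signal so potencies reflect agonists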)
# How it was run: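 VM7Luc4E2 ER transactivation, luciferase bioluminescence after 24 h, using medium pre-incubated 2 h with S9-free alginate microspheres. Concentrations 0.002–200 uM; gain of signal fitted relative to 17beta-estradiol.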
# [9] = CCTE_Deisenroth_AIME_384WELL_CTox_Inactive: Cytotoxicity Assessment (CTOX) in CCTE's 384-well Estrogen Receptor Transactivation Assay without AIME metabolic competence (metabolism negative), Deisenroth Lab (AID 2284039; active = hit-call score of the fitted dose curve at least 0.9, where 1 is the maximum;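 note: cell viability via live-cell protease substrate cleaved to fluorescent probe; cells exposed 24 h to medium preincubated 2 h with alginate-water beads without S9; loss of fluorescence signal means loss of viability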)
# How it was run: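 Fluorescent protease-substrate viability readout after 24 h exposure of VM7Luc4E2 cells to conditioned medium. Chemicals (0.002–200 uM) first sat 2 h over alginate-water beads, no S9. Data fitted bidirectionally, loss of signal meaning viability loss.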
# [10] = target: Estrogen receptor (Homo sapiens) (UniProt P03372); test: CCTE_Deisenroth_AIME_384WELL_LUC_Shift: CCTE's 384-well Estrogen Receptor Transactivation Assay with AIME metabolic competence data shift (ERTA luciferase; difference in metabolism positive and negative), Deisenroth Lab (AID 2284041);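 note: shift is response with S9 minus without S9 so positive means metabolism raised ER signal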
# How it was run: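 Chemicals (0.002–200 uM, 10 points) pre-incubated 2 h with alginate-encapsulated induced male Sprague Dawley rat liver S9 or S9-free, then medium applied 24 h to VM7Luc4E2 cells; luciferase. Endpoint is per-concentration difference, S9-positive minus negative.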
# [11] = CCTE_Shafer_MEA_dev_firing_rate_mean: CCTE's Neural Network Formation Assay for Mean Firing Rate, Shafer Lab (AID 2284031)
# How it was run: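 Steps: seed rat cortical cells (1.5 x 10^5/well) with laminin on PEI-coated MEA; dose day 0; record DIV 5/7/9/12, full media and compound exchange after DIV 5 and 9 recordings; compute well-mean firing rate AUC.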
# [12] = CCTE_Shafer_MEA_dev_per_burst_spike_percent: CCTE's Neural Network Formation Assay for Percent of Spikes in a Burst, Shafer Lab (AID 2284032)
# How it was run: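 Value is trapezoidal AUC over recordings on days 5, 7, 9 and 12 of the well-mean fraction of spikes falling in single-electrode bursts; rat cortical cultures exposed continuously from plating, treatment renewed DIV 5 and 9, fitted downward against DMSO.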
# [13] = CCTE_Shafer_MEA_dev_active_electrodes_number: CCTE's Neural Network Formation Assay for Number of Active Electrodes, Shafer Lab (AID 2284040; active = hit-call score of the fitted dose curve at least 0.9, where 1 is the maximum)
# How it was run: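 Counts electrodes per well firing at least 5 spikes/min, recorded on days 5, 7, 9 and 12 in rat cortical cultures dosed continuously from plating (treatment refreshed DIV 5, 9). Value is the area under the curve over recordings, fitted downward relative to DMSO.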
# [14] = CCTE_Shafer_MEA_dev_burst_rate: CCTE's Neural Network Formation Assay for Burst Rate, Shafer Lab (AID 2284042)
# How it was run: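 Exposure ran continuously over 12 days of network development in rat cortical cultures, with compound refreshed during full media changes on DIV 5 and 9. Single-electrode bursts per recording time, well-mean over active electrodes, trapezoidal AUC across days 5–12, fitted downward relative to DMSO.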
# [15] = CCTE_Shafer_MEA_dev_per_burst_interspike_interval: CCTE's Neural Network Formation Assay for Burst Interspike Interval, Shafer Lab (AID 2284044)
# How it was run: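 Spontaneous activity of maturing rat cortical networks is recorded on DIV 5, 7, 9 and 12 under chronic compound exposure beginning at plating. Endpoint: burst interspike interval well-mean, collapsed into trapezoidal AUC and fitted in the negative direction relative to DMSO.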
# [16] = CCTE_Shafer_MEA_dev_burst_duration_mean: CCTE's Neural Network Formation Assay for Mean Burst Duration, Shafer Lab (AID 2284045)
# How it was run: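 Rat cortical cultures, 1.5 x 10^5 cells/well with laminin drop; continuous dosing days 0–12, media plus treatment refreshed DIV 5, 9. AxIS adaptive spike detection; mean single-electrode burst duration, AUC over four recordings, negative direction vs DMSO.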
# [17] = CCTE_Shafer_MEA_dev_interburst_interval_mean: CCTE's Neural Network Formation Assay for Mean Interburst Interval, Shafer Lab (AID 2284046);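 note: well-mean interburst interval of bursting electrodes as AUC over four recording days; curve fitted for decrease in interburst interval relative to DMSO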
# How it was run: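 Primary rat cortical neurons on PEI-coated 48-well MEA plates (laminin added with cells at plating) (16 electrodes/well), exposed from plating day 0 with renewal at DIV 5 and 9. Mean inter-burst interval averaged over bursting electrodes, AUC across days 5, 7, 9, 12; DMSO baseline.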
# [18] = CCTE_Shafer_MEA_dev_inter_network_spike_interval_mean: CCTE's Neural Network Formation Assay for Mean Inter-network Spike Interval, Shafer Lab (AID 2284047)
# How it was run: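 Mean time between consecutive network-spike peaks, recorded extracellularly (adaptive spike detection) on DIV 5, 7, 9 and 12, summarized as trapezoidal AUC. Rat cortical cultures on MEAs dosed continuously days 0–12, re-dosed at feeds; loss-of-signal fit relative to DMSO.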
# [19] = CCTE_Shafer_MEA_dev_network_spike_number: CCTE's Neural Network Formation Assay for Number of Network Spikes, Shafer Lab (AID 2284048);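 note: synchronized bursts across electrodes counted on days 5 7 9 12 and integrated as AUC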
# How it was run: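 Rat cortical primary cultures on 48-well MEA (16 electrodes/well); continuous exposure DIV 0–12, full medium and treatment exchange DIV 5, 9. Readout: network spike count, AxIS adaptive detection, recordings DIV 5/7/9/12 collapsed to AUC; loss-of-signal fit, DMSO baseline.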
# [20] = CCTE_Shafer_MEA_dev_bursting_electrodes_number: CCTE's Neural Network Formation Assay for Number of Bursting Electrodes, Shafer Lab (AID 2284043; active = hit-call score of the fitted dose curve at least 0.9, where 1 is the maximum)
# How it was run: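 Rat cortical primary neurons, 48-well MEA, 16 electrodes/well; dosing DIV 0–12, re-dosed with full media change DIV 5, 9. Recordings DIV 5/7/9/12, AxIS adaptive spike detector; bursting electrode = ≥1 burst/2 min. AUC across days; loss of signal vs DMSO.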
# Sequence of Estrogen receptor (Homo sapiens) (P03372 whole entry, looked up): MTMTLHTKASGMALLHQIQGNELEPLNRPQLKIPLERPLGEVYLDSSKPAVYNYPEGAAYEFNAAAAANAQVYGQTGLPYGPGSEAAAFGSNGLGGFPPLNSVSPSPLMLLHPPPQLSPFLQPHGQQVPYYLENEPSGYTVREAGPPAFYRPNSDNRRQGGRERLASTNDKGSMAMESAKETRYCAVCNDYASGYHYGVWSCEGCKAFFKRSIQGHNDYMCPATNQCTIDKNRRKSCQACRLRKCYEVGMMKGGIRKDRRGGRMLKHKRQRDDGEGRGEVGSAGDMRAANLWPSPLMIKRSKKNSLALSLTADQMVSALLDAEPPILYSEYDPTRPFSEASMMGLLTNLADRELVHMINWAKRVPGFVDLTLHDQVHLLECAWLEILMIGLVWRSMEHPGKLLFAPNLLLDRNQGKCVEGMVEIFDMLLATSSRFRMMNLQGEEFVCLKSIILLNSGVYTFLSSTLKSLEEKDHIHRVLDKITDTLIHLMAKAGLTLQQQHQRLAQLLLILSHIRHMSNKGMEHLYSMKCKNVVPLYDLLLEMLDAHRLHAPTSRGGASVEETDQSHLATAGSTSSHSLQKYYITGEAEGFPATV
smiles,measurement,setting,value
Nc1ccc2ccccc2c1,outcome,[1],inactive
same,outcome,[2],inactive
same,outcome,[3],inactive
same,outcome,[4],inactive
same,outcome,[5],inactive
same,AC50,[6],13.8 µM (active)
same,outcome,[7],inactive
same,outcome,[8],inactive
same,outcome,[9],inactive
same,outcome,[10],inactive
[N-]=[N+]=[N-],outcome,[1],inactive
same,outcome,[2],inactive
same,outcome,[3],inactive
same,outcome,[4],inactive
same,outcome,[5],inactive
same,outcome,[6],inactive
same,outcome,[8],inactive
same,outcome,[10],inactive
ClC(Cl)(Cl)c1ccccc1,outcome,[1],inactive
same,outcome,[2],inactive
same,outcome,[3],inactive
same,outcome,[4],inactive
same,outcome,[5],inactive
COCCOCCO,outcome,[1],inactive
same,outcome,[2],inactive
same,outcome,[3],inactive
same,outcome,[4],inactive
same,outcome,[5],inactive
same,outcome,[6],inactive
same,outcome,[8],inactive
same,outcome,[9],inactive
same,outcome,[10],inactive
CCC1(c2ccccc2)C(=O)N=C(O)NC1=O (centres undefined),outcome,[1],inactive
same,outcome,[2],inactive
same,outcome,[3],inactive
same,outcome,[4],inactive
same,outcome,[5],inactive
same,outcome,[11],inactive
same,outcome,[12],inactive
same,outcome,[13],inactive
same,outcome,[14],inactive
same,outcome,[15],inactive
same,outcome,[16],inactive
same,outcome,[17],inactive
same,outcome,[18],inactive
same,outcome,[19],inactive
COP(=O)(CCC(=O)NCO)OC,outcome,[1],inactive
same,outcome,[2],inactive
same,outcome,[3],inactive
same,outcome,[4],inactive
same,outcome,[5],inactive
O=C(O)C1C(C(=O)O)C2(Cl)C(Cl)=C(Cl)C1(Cl)C2(Cl)Cl (centres undefined),outcome,[1],inactive
same,outcome,[2],inactive
same,outcome,[3],inactive
same,outcome,[4],inactive
same,outcome,[5],inactive
same,outcome,[11],inactive
same,outcome,[12],inactive
same,outcome,[14],inactive
same,outcome,[15],inactive
same,outcome,[16],inactive
same,outcome,[17],inactive
same,outcome,[18],inactive
same,outcome,[19],inactive
CCCCN(CCCC)SN(C)C(=O)Oc1cccc2c1OC(C)(C)C2,outcome,[6],inactive
same,outcome,[7],inactive
same,outcome,[8],inactive
same,outcome,[9],inactive
same,outcome,[10],inactive
Nc1ccc(Cl)cc1,outcome,[6],inactive
same,outcome,[7],inactive
same,outcome,[8],inactive
same,outcome,[9],inactive
same,outcome,[10],inactive
CCCCc1ccc(O)cc1,AC50,[6],26.1 µM (active)
same,AC50,[7],158 µM (active)
same,AC50,[8],20.2 µM (active)
same,outcome,[9],inactive
same,outcome,[10],inactive
c1ccc(OP(Oc2ccccc2)Oc2ccccc2)cc1,AC50,[6],76.8 µM (active)
same,outcome,[11],inactive
same,outcome,[12],inactive
same,outcome,[7],inactive
same,AC50,[8],75.4 µM (active)
same,outcome,[9],inactive
same,outcome,[13],inactive
same,AC50,[10],60.5 µM (active)
same,outcome,[14],inactive
same,outcome,[20],inactive
same,outcome,[15],inactive
same,outcome,[16],inactive
same,outcome,[17],inactive
same,outcome,[18],inactive
same,outcome,[19],inactive
CCCCC(CC)COP(=O)(Oc1ccccc1)Oc1ccccc1 (centres undefined),outcome,[1],inactive
same,outcome,[2],inactive
same,outcome,[3],inactive
same,AC50,[4],10.3 µM (active)
same,AC50,[5],22.1 µM (active)
same,AC50,[6],34.1 µM (active)
same,outcome,[11],inactive
same,outcome,[12],inactive
same,outcome,[7],inactive
same,outcome,[8],inactive
same,outcome,[9],inactive
same,outcome,[13],inactive
same,outcome,[10],inactive
same,outcome,[14],inactive
same,outcome,[20],inactive
same,outcome,[15],inactive
same,outcome,[16],inactive
same,outcome,[17],inactive
same,outcome,[18],inactive
same,outcome,[19],inactive
